In test [1] the target is Glucocorticoid receptor (Homo sapiens) (UniProt P04150). Put plainly: ATG_GR_TRANS: Attagene TRANS-FACTORIAL HepG2 Assay for human Glucocorticoid Receptor (GR) (AID 2282978; active = hit-call score of the fitted dose curve at least 0.9, where 1 is the maximum;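 also: activators score as hits since higher reporter transcript over DMSO is fitted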). As to conditions: HepG2 Attagene TRANS GR reporter, mRNA transcription. The method in brief:
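HepG2 cells transiently transfected with GAL4-UAS reporter units and exogenous GR-Gal4 chimera, dosed 24 h. Reporter mRNA by RT-PCR, FAM labeling, HpaI digest and capillary electrophoresis; gain-of-signal fit versus DMSO.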

The target of test [2] is Oxysterols receptor LXR-alpha (Homo sapiens) (UniProt Q13133). Put plainly: ATG_LXRa_TRANS: Attagene TRANS-FACTORIAL HepG2 Assay for human Liver X Receptor alpha (LXRa) (AID 2282980; active = hit-call score of the fitted dose curve at least 0.9, where 1 is the maximum). As to conditions: HepG2 Attagene TRANS reporter, LXRa transactivation. The method in brief: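 HepG2 cells were transiently transfected with multiplexed reporter units driven by chimeric LXRa–GAL4 fusion proteins, then dosed for 24 h. Reporter mRNA was quantified by RT-PCR, fluorescent labelling and capillary electrophoresis; gain of signal fitted against DMSO baseline.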
Oxysterols receptor LXR-alpha (Homo sapiens), sequence (Q13133 whole entry, looked up, the tested form may be a part): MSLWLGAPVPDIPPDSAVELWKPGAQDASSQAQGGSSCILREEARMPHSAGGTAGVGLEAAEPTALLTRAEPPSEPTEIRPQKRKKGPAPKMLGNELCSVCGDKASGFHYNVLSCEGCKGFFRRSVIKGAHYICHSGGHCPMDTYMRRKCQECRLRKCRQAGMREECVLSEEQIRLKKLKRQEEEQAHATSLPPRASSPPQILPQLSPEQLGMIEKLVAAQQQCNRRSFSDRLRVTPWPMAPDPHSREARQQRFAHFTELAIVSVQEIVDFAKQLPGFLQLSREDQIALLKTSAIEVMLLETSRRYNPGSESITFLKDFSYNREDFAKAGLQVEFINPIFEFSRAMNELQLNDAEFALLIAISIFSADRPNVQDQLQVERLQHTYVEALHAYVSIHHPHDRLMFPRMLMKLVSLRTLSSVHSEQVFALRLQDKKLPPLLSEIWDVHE

The target of test [3] is Oxysterols receptor LXR-beta (Homo sapiens) (UniProt P55055). The test is described as follows: ATG_LXRb_TRANS: Attagene TRANS-FACTORIAL HepG2 Assay for human Liver X Receptor beta (LXRb) (AID 2282981; active = hit-call score of the fitted dose curve at least 0.9, where 1 is the maximum). The following applies: HepG2 Attagene TRANS GAL4-LXRb reporter, mRNA. The procedure, abridged:
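HepG2 cells transiently transfected with multiple reporter transcription units carrying chimeric NR-Gal4 proteins acting on GAL4-UAS reporters; compound exposure 24 h. Reporter mRNA quantified by RT-PCR, 6-FAM labelling, HpaI digestion and capillary electrophoresis; gain of signal versus DMSO.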

In test [4] the target is Transcriptional activator Myb (Homo sapiens) (UniProt P10242). Put plainly: ATG_Myb_CIS: Attagene CIS-FACTORIAL HepG2 Assay for human Myeloblastosis (Myb) Proto-Oncogene Transcription Factor (AID 2282986). As to conditions: HepG2 Attagene CIS-FACTORIAL Myb reporter transcription; actives raise or lower the signal. The procedure, abridged:
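Transiently transfected HepG2 cells carrying a multiplexed cis-promoter reporter set report endogenous Myb activity after 24 h compound exposure. Reporter mRNA is read by RT-PCR with capillary electrophoresis of fluorescent products, fitted bidirectionally against DMSO.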

The target in test [5] is Nuclear respiratory factor 1 (Homo sapiens) (UniProt Q16656). Put plainly: ATG_NRF1_CIS: Attagene CIS-FACTORIAL HepG2 Assay for human Nuclear Respiratory Factor 1 (NRF1) Orphan Gene (AID 2282987). The following applies: HepG2 NRF1 cis-element reporter, Attagene multiplex; actives raise or lower the signal. The method in brief: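 HepG2 cells transiently transfected with multiple cis-regulated reporter units, exposed 24 h. Reporter mRNAs measured by RT-PCR, fluorescent labelling, HpaI digestion and capillary electrophoresis; bidirectional fitting against DMSO.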
Nuclear respiratory factor 1 (Homo sapiens), sequence (Q16656 whole entry, looked up): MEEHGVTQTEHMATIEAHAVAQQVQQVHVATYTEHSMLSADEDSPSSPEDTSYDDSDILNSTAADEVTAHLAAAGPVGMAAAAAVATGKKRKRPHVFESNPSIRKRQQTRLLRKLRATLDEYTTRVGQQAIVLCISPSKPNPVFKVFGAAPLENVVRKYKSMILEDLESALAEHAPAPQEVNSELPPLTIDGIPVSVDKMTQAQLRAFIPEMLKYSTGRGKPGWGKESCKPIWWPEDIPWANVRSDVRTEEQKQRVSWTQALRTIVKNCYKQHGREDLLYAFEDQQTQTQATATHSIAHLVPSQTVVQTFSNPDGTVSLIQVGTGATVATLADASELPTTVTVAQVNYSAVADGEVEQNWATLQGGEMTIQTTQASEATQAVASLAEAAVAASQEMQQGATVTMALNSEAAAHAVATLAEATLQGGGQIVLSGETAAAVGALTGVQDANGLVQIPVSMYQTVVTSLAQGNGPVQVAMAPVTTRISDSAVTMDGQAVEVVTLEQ

A short description of test [6]: ATG_NFI_CIS: Attagene CIS-FACTORIAL HepG2 Assay for human Nuclear Factor I (NFI) (AID 2282989). The following applies: HepG2 cis-regulatory reporter, NFI response element transcription; actives raise or lower the signal. The procedure, abridged:
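Reporter transcripts were measured by RT-PCR with fluorescent primer extension and capillary electrophoresis 24 h post-treatment. HepG2 cells carried transiently transfected cis-regulated reporter constructs reporting endogenous factor activity; gain or loss fitted against DMSO baseline.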

The target in test [7] is Myc proto-oncogene protein (Homo sapiens) (UniProt P01106). Put plainly: ATG_Myc_CIS: Attagene CIS-FACTORIAL HepG2 Assay for human Myelocytomatosis (Myc) Proto-Oncogene Transcription Factor (AID 2282990). As to conditions: HepG2, Attagene cis-reporter transcription factor activity; actives raise or lower the signal. The procedure, abridged:
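DMSO-normalised, bidirectionally fitted reporter mRNA signal. HepG2 cells transfected with cis reporter constructs, treated 24 h; transcripts detected by RT-PCR, 6-FAM primer extension and CE.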

Test [8] can be described thus: ATG_NF_kB_CIS: Attagene CIS-FACTORIAL HepG2 Assay for human Nuclear Factor Kappa B (NF-kB) (AID 2282991). The following applies: HepG2 Attagene cis-factorial NF-kB reporter mRNA; actives raise or lower the signal. The procedure, abridged:
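HepG2 cells transfected with cis-promoter-driven reporter units, so endogenous transcription factor activity is measured. Reporter mRNA quantified 24 h after dosing by RT-PCR and capillary electrophoresis, with bidirectional fitting against DMSO.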

A short description of test [9]: ATG_NRF2_ARE_CIS: Attagene CIS-FACTORIAL HepG2 Assay for human Nuclear Factor Erythroid 2 Related Factor 2 (NFR2) response to Antioxidant Response Elements (ARE) (AID 2282992).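 As to AC50: reporter mRNA level measured by RT-PCR and capillary electrophoresis fluorescence.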 As to conditions: HepG2 Attagene ARE/NRF2 reporter, transcription factor activity; actives raise or lower the signal. The method in brief:
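Transient MRTU transfection of HepG2; 24 h compound exposure; TriZol RNA, RT with oligo(dT), PCR, 6-FAM primer extension, HpaI cut, CE. Bidirectional fit vs DMSO.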

Test [10] is described as follows: ATG_Oct_MLP_CIS: Attagene CIS-FACTORIAL HepG2 Assay for human Octamer-Binding Transcription Factor (Oct) (AID 2282993). The following applies: HepG2 Attagene cis-factorial Oct reporter, mRNA; actives raise or lower the signal. The procedure, abridged:
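Readout is reporter transcript level from RT-PCR with fluorescent primer extension and capillary electrophoresis, fitted in both directions against DMSO. Transfected HepG2 reporter units report endogenous factor activity after 24 h dosing.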

Test [11] can be described thus: BSK_3C_TissueFactor: BioMAP Diversity Plus: 3C Assay for Tissue Factor Biomarker Activity (AID 2282997). As to conditions: BioMAP 3C HUVEC, tissue factor biomarker readout; actives raise or lower the signal. The method in brief: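 Primary human umbilical vein endothelial cells in the 3C system were exposed to test chemical for 24 h, then Tissue Factor measured by ELISA. Activity was fitted bidirectionally against DMSO as negative control and baseline.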

The nature of test [12]: BSK_3C_uPAR: BioMAP Diversity Plus: 3C Assay for Urokinase-type plasminogen activator receptor (uPAR) Biomarker Activity (AID 2282998). The following applies: BioMAP 3C HUVEC, uPAR biomarker ELISA; actives raise or lower the signal. The method in brief: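 Cell-surface uPAR on HUVEC (3C system) read by ELISA at 24 h post-treatment, with DMSO as baseline and fitting in both directions. Parallel cultures stained with SRB to flag overt cytotoxicity.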

Test [13] concerns the target Hepatocyte nuclear factor 4-alpha (Homo sapiens) (UniProt P41235). The test is described as follows: ATG_HNF4a_TRANS: Attagene TRANS-FACTORIAL HepG2 Assay for human Hepatocyte Nuclear Factor 4 alpha (HNF4a) (AID 2282982; active = hit-call score of the fitted dose curve at least 0.9, where 1 is the maximum). The following applies: HepG2 HNF4a transactivation reporter, mRNA readout. The procedure, abridged:
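HepG2 cells transiently transfected with multiplexed GAL4-UAS reporter units responsive to chimeric NR-GAL4 proteins; compound exposure 24 h. Reporter mRNA quantified by RT-PCR, 6-FAM labelling, HpaI digestion and capillary electrophoresis; gain of signal versus DMSO baseline.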

The nature of test [14]: ATG_M_06_TRANS: Attagene TRANS-FACTORIAL HepG2 Assay for M06 Transcription Factor (Internal Marker) (AID 2282983; active = hit-call score of the fitted dose curve at least 0.9, where 1 is the maximum). As to conditions: HepG2 Attagene TRANS M06 internal marker reporter. The method in brief:
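HepG2 cells transiently transfected with multiplexed GAL4-UAS reporter transcription units; after 24 h compound exposure, reporter mRNA measured by RT-PCR, FAM-labelled primer extension, HpaI digestion and capillary electrophoresis. Gain-of-signal fitted versus DMSO baseline; background control readout.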

The nature of test [15]: ATG_M_32_TRANS: Attagene TRANS-FACTORIAL HepG2 Assay for M32 Transcription Factor (Internal Marker) (AID 2282984; active = hit-call score of the fitted dose curve at least 0.9, where 1 is the maximum). The following applies: HepG2 Attagene TRANS M32 internal marker reporter. The method in brief:
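HepG2 cells transiently transfected with multiple GAL4-UAS reporter transcription units, dosed for 24 hours; reporter mRNA quantified by RT-PCR, 6-FAM primer extension, HpaI digestion and capillary electrophoresis. Gain-of-signal fitted versus DMSO baseline; internal background-control marker.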

Test [16] has as its target Nuclear receptor subfamily 4 group A member 2 (Homo sapiens) (UniProt P43354). Put plainly: ATG_NURR1_TRANS: Attagene TRANS-FACTORIAL HepG2 Assay for human Nuclear Receptor Related Protein 1 (NURR1) (AID 2282985; active = hit-call score of the fitted dose curve at least 0.9, where 1 is the maximum). The following applies: HepG2 Attagene TRANS reporter, mRNA readout. The procedure, abridged:
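HepG2 cells transiently transfected with GAL4-UAS reporter units and chimeric NR-Gal4 constructs; chemical exposure 24 h. Reporter mRNA quantified by RT-PCR, fluorescent labelling and capillary electrophoresis; gain of signal fitted relative to DMSO baseline.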

Test [17] deals with Cellular tumor antigen p53 (Homo sapiens) (UniProt P04637). Put plainly: ATG_p53_CIS: Attagene CIS-FACTORIAL HepG2 Assay for human p53 Transcription Factor (AID 2282994). The following applies: HepG2 p53 cis-element reporter, Attagene mRNA; actives raise or lower the signal. The method in brief: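 HepG2, transient MRTU transfection (cis promoter elements, endogenous TFs); 24 h dosing; RNA isolation, RT-PCR, 6-FAM primer extension, HpaI digest, CE fluorescence; bidirectional fit vs DMSO.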
Cellular tumor antigen p53 (Homo sapiens), sequence (P04637 whole entry, looked up): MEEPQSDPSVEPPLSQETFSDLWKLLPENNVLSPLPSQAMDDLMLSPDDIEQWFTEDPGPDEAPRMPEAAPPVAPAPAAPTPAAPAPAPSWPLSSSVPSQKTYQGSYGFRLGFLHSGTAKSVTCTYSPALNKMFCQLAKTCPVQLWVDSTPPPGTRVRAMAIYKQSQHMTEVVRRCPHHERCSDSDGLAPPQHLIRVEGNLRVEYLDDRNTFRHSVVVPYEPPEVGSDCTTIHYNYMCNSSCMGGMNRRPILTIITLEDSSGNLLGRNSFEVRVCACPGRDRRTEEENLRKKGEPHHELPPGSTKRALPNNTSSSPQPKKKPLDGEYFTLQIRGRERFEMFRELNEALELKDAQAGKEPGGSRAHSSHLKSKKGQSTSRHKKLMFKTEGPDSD

Results filed as inconclusive are left out. Activity calls are given as the source filed them. The calls were made as follows, unless noted: active = hit-call score of the fitted dose curve at least 0.9, where 1 is the maximum; inactive = score below 0.9.

Glucocorticoid receptor (Homo sapiens), sequence (P04150 whole entry, looked up, the tested form may be a part): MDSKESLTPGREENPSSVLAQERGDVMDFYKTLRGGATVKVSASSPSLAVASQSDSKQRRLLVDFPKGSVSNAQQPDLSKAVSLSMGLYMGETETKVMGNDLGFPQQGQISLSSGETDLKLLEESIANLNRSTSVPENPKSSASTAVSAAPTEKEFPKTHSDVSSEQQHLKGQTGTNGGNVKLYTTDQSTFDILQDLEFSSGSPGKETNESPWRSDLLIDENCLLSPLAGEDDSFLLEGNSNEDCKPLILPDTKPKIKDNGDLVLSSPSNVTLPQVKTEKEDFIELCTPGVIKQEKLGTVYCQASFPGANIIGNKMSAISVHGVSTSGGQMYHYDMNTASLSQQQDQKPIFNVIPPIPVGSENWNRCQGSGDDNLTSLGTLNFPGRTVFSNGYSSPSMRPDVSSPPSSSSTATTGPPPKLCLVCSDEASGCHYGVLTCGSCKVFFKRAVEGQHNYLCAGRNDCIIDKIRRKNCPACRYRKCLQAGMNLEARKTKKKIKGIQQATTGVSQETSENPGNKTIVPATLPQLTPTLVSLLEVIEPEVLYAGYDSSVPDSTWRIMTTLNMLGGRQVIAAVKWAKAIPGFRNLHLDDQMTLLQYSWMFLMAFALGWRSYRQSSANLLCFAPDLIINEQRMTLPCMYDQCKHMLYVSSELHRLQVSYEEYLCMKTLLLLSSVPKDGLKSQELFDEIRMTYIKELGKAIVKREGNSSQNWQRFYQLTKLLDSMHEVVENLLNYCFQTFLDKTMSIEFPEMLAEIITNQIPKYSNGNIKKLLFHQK
Myc proto-oncogene protein (Homo sapiens), sequence (P01106 whole entry, looked up): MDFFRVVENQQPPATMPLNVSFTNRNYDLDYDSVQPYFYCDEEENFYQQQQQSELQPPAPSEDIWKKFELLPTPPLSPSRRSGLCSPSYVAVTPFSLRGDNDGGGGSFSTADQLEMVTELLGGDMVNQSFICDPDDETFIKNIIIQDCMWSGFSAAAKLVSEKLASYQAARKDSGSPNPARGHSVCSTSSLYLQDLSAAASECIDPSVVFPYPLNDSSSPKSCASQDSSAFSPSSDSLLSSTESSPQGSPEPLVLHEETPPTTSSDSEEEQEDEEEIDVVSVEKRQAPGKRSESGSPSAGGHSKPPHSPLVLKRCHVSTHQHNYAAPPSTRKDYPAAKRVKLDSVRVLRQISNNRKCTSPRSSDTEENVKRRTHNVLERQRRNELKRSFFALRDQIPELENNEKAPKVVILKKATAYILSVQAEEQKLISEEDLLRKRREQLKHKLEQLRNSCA
Oxysterols receptor LXR-beta (Homo sapiens), sequence (P55055 whole entry, looked up, the tested form may be a part): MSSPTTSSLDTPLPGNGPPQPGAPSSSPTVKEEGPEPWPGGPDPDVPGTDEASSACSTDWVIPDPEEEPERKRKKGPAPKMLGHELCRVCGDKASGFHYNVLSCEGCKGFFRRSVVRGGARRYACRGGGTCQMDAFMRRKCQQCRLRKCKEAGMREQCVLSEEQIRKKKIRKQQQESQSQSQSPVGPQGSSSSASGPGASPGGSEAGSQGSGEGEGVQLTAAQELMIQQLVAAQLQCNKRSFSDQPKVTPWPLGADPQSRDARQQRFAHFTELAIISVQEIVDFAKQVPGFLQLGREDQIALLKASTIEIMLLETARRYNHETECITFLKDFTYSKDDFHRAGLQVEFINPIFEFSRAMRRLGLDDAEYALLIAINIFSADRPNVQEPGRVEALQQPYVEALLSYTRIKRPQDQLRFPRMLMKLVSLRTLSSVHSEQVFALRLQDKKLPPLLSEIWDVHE
Nuclear receptor subfamily 4 group A member 2 (Homo sapiens), sequence (P43354 whole entry, looked up, the tested form may be a part): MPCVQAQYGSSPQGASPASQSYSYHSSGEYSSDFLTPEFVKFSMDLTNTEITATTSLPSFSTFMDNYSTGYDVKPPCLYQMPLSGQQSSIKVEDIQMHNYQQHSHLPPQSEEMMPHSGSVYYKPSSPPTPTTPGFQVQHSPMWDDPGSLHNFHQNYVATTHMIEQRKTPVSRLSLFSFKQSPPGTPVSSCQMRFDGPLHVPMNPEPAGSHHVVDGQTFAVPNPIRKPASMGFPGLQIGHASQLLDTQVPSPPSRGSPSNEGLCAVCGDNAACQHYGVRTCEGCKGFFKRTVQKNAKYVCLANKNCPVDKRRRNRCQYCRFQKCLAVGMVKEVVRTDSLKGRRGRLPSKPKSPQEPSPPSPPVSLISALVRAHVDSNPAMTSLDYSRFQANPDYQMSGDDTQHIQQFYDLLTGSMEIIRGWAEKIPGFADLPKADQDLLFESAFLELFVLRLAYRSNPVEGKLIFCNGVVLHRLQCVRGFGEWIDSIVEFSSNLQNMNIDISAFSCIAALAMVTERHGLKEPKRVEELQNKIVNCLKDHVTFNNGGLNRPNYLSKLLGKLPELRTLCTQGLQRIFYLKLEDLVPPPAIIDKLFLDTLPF
Hepatocyte nuclear factor 4-alpha (Homo sapiens), sequence (P41235 whole entry, looked up, the tested form may be a part): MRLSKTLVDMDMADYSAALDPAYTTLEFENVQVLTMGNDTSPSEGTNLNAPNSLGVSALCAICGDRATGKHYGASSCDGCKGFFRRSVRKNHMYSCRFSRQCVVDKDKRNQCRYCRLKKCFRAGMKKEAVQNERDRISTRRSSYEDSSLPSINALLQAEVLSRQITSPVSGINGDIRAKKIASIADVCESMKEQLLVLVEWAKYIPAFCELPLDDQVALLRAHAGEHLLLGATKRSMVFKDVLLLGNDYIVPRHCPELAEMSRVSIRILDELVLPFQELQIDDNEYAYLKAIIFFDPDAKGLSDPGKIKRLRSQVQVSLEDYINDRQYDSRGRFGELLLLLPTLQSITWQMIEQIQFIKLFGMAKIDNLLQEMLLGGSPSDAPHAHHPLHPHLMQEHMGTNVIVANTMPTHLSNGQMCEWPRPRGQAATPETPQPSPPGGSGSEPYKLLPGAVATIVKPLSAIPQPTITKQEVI
Transcriptional activator Myb (Homo sapiens), sequence (P10242 whole entry, looked up): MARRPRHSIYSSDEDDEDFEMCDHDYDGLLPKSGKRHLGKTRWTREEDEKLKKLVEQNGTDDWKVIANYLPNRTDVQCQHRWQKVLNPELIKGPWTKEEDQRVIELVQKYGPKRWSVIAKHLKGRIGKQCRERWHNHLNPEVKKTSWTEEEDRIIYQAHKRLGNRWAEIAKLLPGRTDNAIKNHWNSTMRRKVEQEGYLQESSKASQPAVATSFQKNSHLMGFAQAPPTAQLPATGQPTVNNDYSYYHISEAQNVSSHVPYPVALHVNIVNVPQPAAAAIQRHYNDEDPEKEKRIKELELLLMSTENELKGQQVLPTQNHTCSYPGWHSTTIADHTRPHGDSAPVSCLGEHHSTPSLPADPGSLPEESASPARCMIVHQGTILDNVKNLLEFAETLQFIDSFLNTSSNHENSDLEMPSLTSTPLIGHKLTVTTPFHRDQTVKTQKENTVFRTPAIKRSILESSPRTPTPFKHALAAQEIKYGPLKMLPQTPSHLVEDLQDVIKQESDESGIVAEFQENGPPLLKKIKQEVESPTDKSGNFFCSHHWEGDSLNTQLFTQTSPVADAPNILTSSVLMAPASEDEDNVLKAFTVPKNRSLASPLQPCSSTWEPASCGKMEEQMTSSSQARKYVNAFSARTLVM

As to `CCOC(=O)CC(SP(=O)(OC)OC)C(=O)OCC` (stereo not drawn), the outcome in test [1], in test [2], in test [3], in [4], in test [5] and in test [6] was inactive. Further, the compound was called inactive in [7], in [8], in test [10], in test [11] and in test [12]. Also, in test [9], the AC50 (usually the concentration at which the activity in the assay is half-maximal) was 21.9 µM (active).
For the compound `CC(C)N(C(=O)SCC(Cl)=C(Cl)Cl)C(C)C`, the AC50 in test [2] was 29.1 µM (active); in [3] it was 20.1 µM (active); in test [9] it was 13.5 µM (active); in test [10], 24.7 µM (active); in [11], 32.9 µM (active); in [12], 32.2 µM (active). Besides, the outcome in test [13], in test [14], in test [15], in test [16], in test [4] and in [5] was inactive. In addition, the compound was classed as inactive in test [6], in test [7] and in [8].
Regarding `CCc1cccc(CC)c1N(COC)C(=O)CCl`, the result in test [1], in test [2], in test [3], in test [13], in test [4] and in test [6] was inactive. Besides, the compound was called inactive in [8], in [11] and in test [12]. In addition, the AC50 is 2.68 µM (active) in test [7], 3.31 µM (active) in [9] and 3.21 µM (active) in test [10].
`CN(C)NC(=O)CCC(=O)O`: the outcome in [2], in test [3], in test [14], in test [15], in [16] and in test [4] was inactive. In addition, the compound was called inactive in test [6], in test [7], in test [8], in test [9], in test [10] and in test [17]. Moreover, the result in test [11] and in test [12] was inactive.
For the compound `CC(=NC#N)N(C)Cc1ccc(Cl)nc1`, the compound was called inactive in test [2], in test [3], in test [13], in test [14], in [15] and in test [16]. In addition, the call in test [4], in test [6], in test [7], in test [8], in test [9] and in test [10] was inactive. The compound was classed as inactive in [17], in test [11] and in test [12].
As for `CNc1cnn(-c2cccc(C(F)(F)F)c2)c(=O)c1Cl`, the outcome in test [1], in test [2], in test [3], in test [14], in test [4] and in test [5] was inactive. In addition, the call in test [6], in test [7], in test [8], in test [11] and in test [12] was inactive. Also, the AC50 in test [9] was 17.1 µM (active); in [10] it was 13.7 µM (active).
As to `O=c1ccc(=O)[nH][nH]1`, the call in test [2], in test [3], in [13], in test [14], in [15] and in [16] was inactive. The compound was classed as inactive in test [4], in test [6], in [7], in test [8], in [9] and in test [10]. For the same compound, the result in test [11] and in [12] was inactive.
For `CC[C@H](C)[C@H]1O[C@]2(C=C[C@@H]1C)C[C@@H]1C[C@@H](C/C=C(\C)[C@@H](O[C@H]3C[C@H](OC)[C@@H](O[C@H]4C[C@H](OC)[C@@H](NC)[C@H](C)O4)[C@H](C)O3)[C@@H](C)/C=C/C=C3\CO[C@@H]4[C@H](O)C(C)=C[C@@H](C(=O)O1)[C@]34O)O2`, the result in test [2], in [3], in test [13], in test [15], in test [4] and in test [5] was inactive. Also, the compound was classed as inactive in test [6], in test [7], in [9], in test [10] and in test [11]. For the same compound, in [12], the AC50 is 1.93 µM (active).
On to `CCOP(=O)(OCC)Oc1cc(C)nc(C(C)C)n1`, for which the call in test [14], in test [15], in test [16], in test [4], in [6] and in [7] was inactive. Besides, the compound was classed as inactive in [9], in [10], in test [17], in test [11] and in test [12].

Values taken from PubChem BioAssay (EPA / NIEHS).
